From PubChem BioAssay (EPA / NIEHS)
Active and inactive are the calls of the source. Rule for the calls: active = hit-call score of the fitted dose curve at least 0.9, where 1 is the maximum; inactive = score below 0.9.

read-out: Vascular cell adhesion molecule 1 (VCAM1), VCAM1 (gene 7412); test: BSK_4H_VCAM1: BioMAP Diversity Plus: 4H Assay for Vascular cell adhesion molecule 1 (VCAM1) Biomarker Activity (AID 2283033); settings: primary human endothelial cells (HUVEC); actives raise or lower the signal
Description: BSK_4H is a cell-based, multiplexed-readout assay that uses umbilical vein endothelium, a human vascular primary cell, with measurements taken at 24 hours after chemical dosing in a 96-well plate.BSK_4H_VCAM1 is an assay component measured in the BSK_4H assay. It measures VCAM-1 antibody related to regulation of gene expression using ELISA technology.Data from the assay component BSK_4H_VCAM1 was analyzed into 1 assay endpoint. This assay endpoint, BSK_4H_VCAM1, was analyzed with bidirectional fitting relative to DMSO as the negative control and baseline of activity. Using a type of binding reporter, gain or loss-of-signal activity can be used to understand changes in the signaling as they relate to the gene VCAM1. Furthermore, this assay endpoint can be referred to as a primary readout, because this assay has produced multiple assay endpoints where this one serves a signaling function. To generalize the intended target to other relatable targets, this assay endpoint is annotated to the cell adhesion molecules intended target family, where the subfamily is Immunoglobulin CAM.
The levels of cell surface (or secreted, indicated by the prefix "s") biomarker endpoints were measured by ELISA. Overt cytotoxicity to cells in confluent adherent cultures (all systems other than the BT system) was assessed by measuring total protein levels using sulforhodamine B (SRB) staining in parallel cultures at the time of biomarker measurements, indicated as SRB endpoints. For proliferation assays for adherent cell types, individual cell types are cultured at sub-confluence and relative cell numbers quantified by SRB staining at time points optimized for each system (48 h: 3C and CASM3C systems; 72 h: BT and HDF3CGF systems; 96 h: SAg system). SRB was performed by staining cells with 0.1% SRB after fixation with 10% TCA and reading wells at 560 nm.Viability and proliferation of PBMC (T cells) was quantified by Alamar Blue reduction for the SAg and BT systems. For PBMC viability (referred to as PBMC Cytotoxicity within the assay endpoint names), cells were plated (75,000/well in a 96-well plate) and then chemical samples added for 1 h before addition of activators, SEB and TSST-1 (20 ng/mL final concentration each). Cells were incubated for 90 h. Then, Alamar Blue (20 uL/well) (Invitrogen, Cat DAL1100) was added for 6 h, and the plates were read with a fluorescence microplate reader at 546/580 nm (excitation/emission). For PBMC proliferation, cells were plated and activated as above but incubated for only 16 h prior to addition of Alamar Blue. Plates were read after 6 h.

SMILES | outcome | AC50
CN(C)C(=O)NC1(c2ccccc2)CCN(CC[C@@]2(c3ccc(F)c(F)c3)CN(C(=O)c3ccccc3)CCO2)CC1 | inactive | 
CC(C)c1cccc(C(C)C)c1 | inactive | 
O=C1OC(c2ccc(O)cc2)(c2ccc(O)cc2)c2ccccc21 |  | 30.8 µM (active)
NC1CCCCC1 | inactive | 
CC(COCC(C)OC(=O)c1ccccc1)OC(=O)c1ccccc1 (stereo not given) | inactive | 
NC=O | inactive | 
CO[C@@H]1COCC[C@@H]1N[C@@H]1CC[C@@](C(=O)N2CCc3ncc(C(F)(F)F)cc3C2)(C(C)C)C1 | inactive | 
CCc1nc(N)nc(N)c1-c1ccc(Cl)cc1 | inactive | 
CCCCCCCCCCCCCCOS(=O)(=O)O |  | 20 µM (active)
CCC(C)N(C)C(=O)c1cc2ccccc2c(-c2ccccc2Cl)n1 (stereo not given) | inactive | 
Cc1ccc(-c2cc(C(F)(F)F)nn2-c2ccc(S(N)(=O)=O)cc2)cc1 |  | 32.7 µM (active)
Cc1ccc(C(C)(C)C)c(O)c1 | inactive | 
c1ccc2occc2c1 | inactive | 
Cc1cc(Cc2ccc(N)c(C)c2)ccc1N | inactive | 
CSc1ccc(Oc2ccc(S(N)(=O)=O)cc2CN(C)C)cc1C | inactive | 
OCC(CO)n1cnc(-c2ccc(F)cc2)c1-c1ccnc(Oc2ccccc2)n1 | inactive | 
C=CCc1ccc(OC)c(OC)c1 | inactive | 
NC(=Nc1ccccc1)Nc1ccccc1 | inactive | 
CCCCC(CC)COC(=O)CCCCCCCC(=O)OCC(CC)CCCC (stereo not given) | inactive | 
Cn1cnc2c1c(=O)[nH]c(=O)n2C | inactive | 

SMILES | outcome | AC50
C/C=C/c1ccc(OC)cc1 | inactive | 
CCc1cc(C2=C(C(=O)O)N(c3ccccc3C(F)(F)F)S(=O)(=O)c3ccccc32)cc2c1OCO2 | inactive | 
CC(=O)CC(c1ccccc1)c1c(O)c2ccccc2oc1=O (stereo not given) | inactive | 
O=[Si]=O | inactive | 
CCCCC(CC)CO (stereo not given) | inactive | 
COc1ccc(C(=O)Nc2nc3ccccc3c(NCc3ccccc3)c2C#N)cc1 | inactive | 
O=C(Oc1ccccc1)c1cccc(C(=O)Oc2ccccc2)c1 | inactive | 
O=Cc1ccccc1C=O | inactive | 
COC(=O)[C@H]1[C@H]2C[C@@H]3c4[nH]c5cc(OC)ccc5c4CCN3C[C@H]2C[C@@H](OC(=O)c2cc(OC)c(OC)c(OC)c2)[C@@H]1OC |  | 8.36 µM (active)
CC(N)=O | inactive | 
CCCCCCC(CCCCCCCCCCC(=O)OCC(COC(C)=O)OC(C)=O)OC(C)=O (stereo not given) | inactive | 
CN(C)CCCN1c2ccccc2Sc2ccc(Cl)cc21 |  | 17.8 µM (active)
CC(C)NCC(O)c1ccc(O)c(O)c1 (stereo not given) | inactive | 
O=C(O)c1[nH]n(-c2ccc(S(=O)(=O)O)cc2)c(=O)c1N=Nc1ccc(S(=O)(=O)O)cc1 | inactive | 
CC1(C)C(=O)NC(=O)N1CO | inactive | 
Cc1occc(=O)c1O | inactive | 
CN(C)CCCN(C)CCCN(C)C | inactive | 
CCCC[C@H]1CN(CC2CCOCC2)C(=O)OC12CCN(C1(C)CCN(C(=O)c3c(C)ncnc3C)CC1)CC2 | inactive | 
O=C1O[C@H]([C@H](O)CO)C(O)=C1O | inactive | 
CC(=O)OC1CC(C)OC(C)O1 (stereo not given) | inactive | 
